The values below come from the supplement of paper PMC8877412.

The structures appear in SMILES notation. Counter-ions that a name gives are not always drawn. ± gives the uncertainty stated by the source.

The assay deals with NCC-PMP1-C1. The assay is described as follows: cell viability relative to DMSO control; higher = less growth inhibition. Conditions: 10 µM; 72 h. As for the experimental part: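 NCC-PMP1-C1 pseudomyxoma peritonei cells were seeded in 384-well plates coated with Matrigel and MEF (1e4 cells). Viability was read after 72 h by CCK-8 and expressed as % of the DMSO control, mean ± SD of duplicates.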
For `COC(=O)N[C@H](C(=O)N[C@@H](Cc1ccccc1)[C@@H](O)CN(Cc1ccc(-c2ccccn2)cc1)NC(=O)[C@@H](NC(=O)OC)C(C)(C)C)C(C)(C)C` [Atazanavir Sulfate], the cell viability (commonly a read-out of living cells in per cent, often relative to untreated cells) turned out to be 109 ± 1.1%.
On to `CC(C)(C#N)c1cc(Cn2cncn2)cc(C(C)(C)C#N)c1` [Anastrozole], for which the cell viability is 110 ± 6.5%.
Next, `Cc1[nH]c(/C=C2\C(=O)Nc3ccccc32)c(C)c1CCC(=O)O` [Orantinib (TSU-68, SU6668)]: 115 ± 2.1%; `CNC(=O)c1ccc(N2C(=S)N(c3ccc(C#N)c(C(F)(F)F)c3)C(=O)C2(C)C)cc1F` [Enzalutamide (MDV3100)]: 99.7 ± 15%; `CNC(=O)c1cc(Oc2ccc(NC(=O)Nc3ccc(Cl)c(C(F)(F)F)c3)cc2)ccn1` [Sorafenib]: -8.05 ± 0.27%.
In the case of `Cc1cc(Nc2ncc(Cl)c(Nc3ccccc3S(=O)(=O)C(C)C)n2)c(OC(C)C)cc1C1CCNCC1` [Ceritinib (LDK378)], the cell viability was -3.34 ± 0.36%.
Turning to `CC[C@]1(O)C[C@H]2CN(CCc3c([nH]c4ccccc34)[C@@](C(=O)OC)(c3cc4c(cc3OC)N(C=O)[C@H]3[C@@](O)(C(=O)OC)[C@H](OC(C)=O)[C@]5(CC)C=CCN6CC[C@]43[C@@H]65)C2)C1` [Vincristine], the cell viability turned out to be 50.8 ± 0.53%.
For the molecule `Nc1ccn([C@@H]2O[C@H](CO)[C@@H](O)C2(F)F)c(=O)n1` [Gemcitabine], the cell viability is 68.1 ± 11%.
With `C=CC(=O)N1CCC(Oc2cc3c(Nc4ccc(Cl)c(Cl)c4F)ncnc3cc2OC)CC1` [Poziotinib (HM781-36B)], the cell viability was 76.9 ± 8.5%.
On to `O=C(CCCCCCC(=O)Nc1ccccc1)NO` [Vorinostat (SAHA, MK0683)], for which the cell viability is 27.7 ± 2.2%.
Take `CC#CCn1c(N2CCC[C@@H](N)C2)nc2c1c(=O)n(Cc1nc(C)c3ccccc3n1)c(=O)n2C` [Linagliptin]: the cell viability came out at 94.5 ± 11%.
For `Cc1ccc(F)c(NC(=O)Nc2ccc(-c3cccc4[nH]nc(N)c34)cc2)c1` [Linifanib (ABT-869)], the cell viability is 45.2 ± 6.3%.
Next, `CCC(C)n1ncn(-c2ccc(N3CCN(c4ccc(OCC5COC(Cn6cncn6)(c6ccc(Cl)cc6Cl)O5)cc4)CC3)cc2)c1=O` (stereo not given) [Itraconazole]: 81.9 ± 2.1%; `CN(Cc1cnc2nc(N)nc(N)c2n1)c1ccc(C(=O)N[C@@H](CCC(=O)O)C(=O)O)cc1` [Methotrexate]: 110 ± 1.7%; `O=C1NC(=O)[C@@H](c2cn3c4c(cccc24)CCC3)[C@@H]1c1c[nH]c2ccccc12` [Tivantinib (ARQ 197)]: 79.8 ± 7.7%.
Consider `CNC(=O)c1cc(Oc2ccc(NC(=O)Nc3ccc(Cl)c(C(F)(F)F)c3)cc2)ccn1` [Sorafenib Tosylate], for which the cell viability turned out to be 148 ± 14%.
As to `CO[C@H](C(=O)[C@@H](O)[C@@H](C)O)[C@@H]1Cc2cc3cc(O[C@H]4C[C@@H](O[C@H]5C[C@@H](O)[C@H](O)[C@@H](C)O5)[C@H](O)[C@@H](C)O4)c(C)c(O)c3c(O)c2C(=O)[C@H]1O[C@H]1C[C@@H](O[C@H]2C[C@@H](O[C@H]3C[C@](C)(O)[C@H](O)[C@@H](C)O3)[C@H](O)[C@@H](C)O2)[C@H](O)[C@@H](C)O1` [Mithramycin A], the cell viability is 7.11 ± 5.3%.
As to `O=P(O)(O)C(O)(Cn1ccnc1)P(=O)(O)O` [Zoledronic Acid], the cell viability came out at 109 ± 6%.
Next, `CC(=O)OCC(=O)[C@@]1(O)CC[C@H]2[C@@H]3CCC4=CC(=O)CC[C@]4(C)[C@H]3C(=O)C[C@@]21C` [Cortisone acetate]: 114 ± 4.4%; `CCc1ccc(CCOc2ccc(CC3SC(=O)NC3=O)cc2)nc1` (stereo not given) [Pioglitazone]: 92.8 ± 5.5%; `COc1cc2c(cc1O)CC[C@@H]1[C@@H]2CC[C@]2(C)[C@@H](O)CC[C@@H]12` [2-Methoxyestradiol (2-MeOE2)]: 98 ± 4%.
As to `COc1cc2nccc(Oc3ccc(NC(=O)Nc4cc(C)on4)c(Cl)c3)c2cc1OC` [Tivozanib (AV-951)], the cell viability turned out to be 60.7 ± 11%.
Consider `COc1cccc2c1C(=O)c1c(O)c3c(c(O)c1C2=O)C[C@@](O)(C(=O)CO)C[C@@H]3O[C@H]1C[C@H](N)[C@@H](O)[C@H](C)O1` [Epirubicin HCl], for which the cell viability was 3.6 ± 0.6%.
As for `Cc1ccc(C(=O)Nc2ccc(CN3CCN(C)CC3)c(C(F)(F)F)c2)cc1C#Cc1cnc2cccnn12`, the figure is 1.8 ± 0.67%.
Next, `Nc1ncn([C@@H]2O[C@H](CO)[C@@H](O)[C@H]2O)c(=O)n1` [Azacitidine]: 83.3 ± 6.9%.
As for `COc1ccc(C2=N[C@@H](c3ccc(Cl)cc3)[C@@H](c3ccc(Cl)cc3)N2C(=O)N2CCNC(=O)C2)c(OC(C)C)c1` [Nutlin-3], the cell viability was found to be 74.1 ± 4.9%.
As for `O=c1[nH]c(=O)n(C2CCCO2)cc1F` (stereo not given), the figure is 108 ± 3.1%.
As for `Nc1nc(F)nc2c1ncn2[C@@H]1O[C@H](COP(=O)(O)O)[C@@H](O)[C@@H]1O` [Fludarabine Phosphate], the cell viability is -11.4 ± 1.5%.
Consider `C[C@H](NC(=O)Cc1cc(F)cc(F)c1)C(=O)N[C@H](C(=O)OC(C)(C)C)c1ccccc1`, for which the cell viability amounted to 96.2 ± 2.6%.
On to `CNNCc1ccc(C(=O)NC(C)C)cc1` [Procarbazine HCl], for which the cell viability was 100 ± 22%.
`CNC[C@H](O)c1ccc(O)c(O)c1` [Epinephrine Bitartrate]: the cell viability came out at 127 ± 6.3%.
As for `Nc1[nH]cnc2ncnc1-2` [Adenine HCl], the figure is 108 ± 25%; as for `CS(=O)(=O)CCNCc1ccc(-c2ccc3ncnc(Nc4ccc(OCc5cccc(F)c5)c(Cl)c4)c3c2)o1` [Lapatinib], 50.4 ± 2.3%; as for `FC(F)(F)c1ccc(CNc2ccc(Cc3c[nH]c4ncc(Cl)cc34)cn2)cn1` [Pexidartinib (PLX3397)], 63.2 ± 6%.
As for `COC(=O)c1ccc2c(C(=Nc3ccc(N(C)C(=O)CN4CCN(C)CC4)cc3)c3ccccc3)c(O)[nH]c2c1` [Nintedanib (BIBF 1120)], the figure is 23.9 ± 1.6%; as for `O=C(c1ccc(OCCN2CCCCC2)cc1)c1c(-c2ccc(O)cc2)sc2cc(O)ccc12` [Raloxifene HCl], 92.9 ± 5.5%; as for `CCCCCOC(=O)Nc1nc(=O)n([C@@H]2O[C@H](C)[C@@H](O)[C@H]2O)cc1F` [Capecitabine], 98.9 ± 16%.
Take `Clc1ccc(C(c2ccccc2Cl)C(Cl)Cl)cc1` (stereo not given) [Mitotane]: the cell viability is 106.8 ± 1%.
As for `C=CC(=O)Nc1cc(Nc2nccc(-c3cn(C)c4ccccc34)n2)c(OC)cc1N(C)CCN(C)C` [Osimertinib (AZD9291)], the figure is 4.44 ± 0.89%.
Regarding `Cc1cn(-c2cc(NC(=O)c3ccc(C)c(Nc4nccc(-c5cccnc5)n4)c3)cc(C(F)(F)F)c2)cn1` [Nilotinib (AMN-107)], the cell viability was found to be 70.1 ± 16%.
